PubChem BioAssay (NCATS)
Activity calls are given as the source filed them. A call without a number means that no potency is given here. Calls follow the shape of the dose curve; as a rule, active = well fitted inhibition curve with a large enough effect; inconclusive = small, poorly fitted or top-dose-only effect; inactive = flat fitted curve, though single readings scatter.

tested on: Nanoluciferase (engineered Oplophorus gracilirostris luciferase); assay: Primary Nanoluciferase (NLuc) qHTS assay for identification of artifact compounds. (AID 1845222); details: NLuc-conditioned medium, Nano-Glo luminescence, 5 min; series mostly up to 54.1 µM
Excerpt: PI: Alexander Tropsha Ph.D.
UNC Eshelman School of Pharmacy
University of North Carolina, Chapel Hill, North Carolina
Hits from high-throughput screening (HTS) of chemical libraries are often false positives due to their interference with the assay detection technology. In response to this problem, we generated the largest publicly available library of chemical liabilities and developed a free webtool to predict HTS artifacts, both of which are described herein. More specifically, we generated, curated, and integrated HTS datasets for thiol reactivity, redox activity, and luciferase (firefly and nano) activity. Using these curated datasets, we developed and validated several Quantitative Structure-Interference Relationship (QSIR) models to predict nuisance behavior. […] These models were employed for virtual profiling of the National Center for Advancing Translational Science's (NCATS) in-house library, and 256 compounds for each assay were selected for the experimental validation of nuisance behavior. The BA for these external predictions ranged from 58 to 78% for compounds within the applicability domains of the models. […] The models developed in this study, along with aggregation models previously developed by our group (SCAM Detective) were implemented in "Liability Predictor," an online tool which may be used as part of chemical library design or for triaging HTS hits. Both the models and the curated datasets are publicly available at https://liability.mml.unc.edu/.
SEQUENCE No. (e.g., 1, 2, 3, etc.); […] (e.g., Cells, Incubation, Reagent, etc.); VALUE; DESCRIPTION.
1; Reagent; 2 uL; Nanoluciferase media.
2; Compounds and control; 16 nL; Kalypsis pin tool (Wako USA) equipped with a 1536-well pin head.
4; Reagent; 2 uL; Luciferase enzyme.
6; Detection; Luminescence, ViewLux microplate reader.
NOTES (numbers refer to Sequence numbers above)
1. Medium was collected from the culture flasks of NLuc-expressing S16 cells (80% confluent) prior to cell plating, filtered through a 0.22um filter, and frozen at -20C prior to use. Media was diluted (1:55) and 2 uL was dispensed into all wells of a 1536-well assay plate (solid-bottom white plate; Greiner Bio One, Monroe, NC).
2. A Wako Pin-tool (Wako Automation, Richmond, VA) was used to transfer 16 nL of compounds (consisting of 7-plates in qHTS format, final concentration range 18.3 nM to 114 uM) or control Cilnidipine (final concentration range 623 nM to 80 uM).
3. 15 min. incubation at room temperature protected from light.
4. 2 uL of NLuc substrate (1:100 in Nano-Glo luciferase buffer; Nano-Glo luminescence assay, Promega, Madison, WI) was dispensed for a final assay volume of 4 uL.
5. Plates were centrifuged (121xg, 15 seconds) and incubated for 5 minutes.
6. Samples were read for luminescence on a ViewLux CCD imager (PerkinElmer). Data were normalized to no-enzyme (0% activity) and no-inhibitor (DMSO; 100%) controls and the resulting percent inhibition data were fitted to a 4-parameter Hill equation using NCATS in-house software.

Row | SMILES | Potency
1 | CN(C)C(=O)CNC(=O)Cc1ccccc1 | inactive
2 | CO/N=C(/C(=O)N[C@@H]1C(=O)N2C(C(=O)O)=C(Cn3nnc(C)n3)CS[C@H]12)c1csc(N)n1 | inactive
3 | CC(=O)Oc1ccc(C2(c3ccc(OC(C)=O)cc3)Oc3ccccc3NC2=O)cc1 | inactive
4 | C=CC[N+]1([C@H]2C[C@H]3[C@@H]4CC[C@H]5C[C@H](OC(C)=O)[C@@H](N6CCCCC6)C[C@]5(C)[C@H]4CC[C@]3(C)[C@H]2OC(=O)CC)CCCCC1 | inactive
5 | C=CCOc1cc(Cl)ccc1C(=O)NCCN(CC)CC | inactive
6 | CCOC(=O)c1ccc(OCCN2C[C@H](O)[C@@H](O)[C@H](O)[C@H]2CO)cc1 | inactive
7 | CC(=O)O[C@@H]1C(=O)O[C@@H]2[C@H]1OC(=O)[C@@H]2OC(C)=O | inactive
8 | O=C1NC2CCCCN2C12CCN(CCCN1c3ccccc3CCc3ccc(Cl)cc31)CC2 (stereo not given) | inactive
9 | CCN(CC)CCOc1ccc(/C(=C(\Cl)c2ccccc2)c2ccccc2)cc1 | inactive
10 | Cn1cc(S(C)=O)c(=O)c2ccc(F)cc21 (stereo not given) | inactive
11 | O=C1CC[C@H](C(=O)N2CCCCC2)N1 | inactive
12 | CCCCCOc1ccc(C2SC(=O)NC2=O)cc1OCC (stereo not given) | inactive
13 | CC1CC(=O)NN=C1c1ccc(NCC(C)(C)NCC(O)COc2cc(Cl)ccc2C#N)cc1 (stereo not given) | inactive
14 | CCNC(=O)NCCCOc1cccc(CN2CCCCC2)c1 | inactive
15 | O=C1[C@@H]2[C@H]3CC[C@H](C3)[C@@H]2C(=O)N1CCCCN1CCN(c2ncccn2)CC1 | inactive
16 | O=C1NC(c2cccc([N+](=O)[O-])c2)=CCN1c1ccccc1O | inactive
17 | OC1(c2ccc(Cl)c(C(F)(F)F)c2)CCN(CCCC(c2ccc(F)cc2)c2ccc(F)cc2)CC1 | inactive
18 | CCc1cc(S(=O)(=O)O)c2cc(C(C)C)cccc1-2 | inactive
19 | O=C(NN1CCCC1)NS(=O)(=O)c1ccc(Cl)cc1 | inactive
20 | CN(CC1(C)CCCO1)S(=O)(=O)c1ccc(Cl)c(S(N)(=O)=O)c1 (stereo not given) | inactive

Row | SMILES | Potency
21 | Cc1cccc(N(C)C(=S)Oc2ccc3c(c2)CCC3)c1 | inactive
22 | CCOC(=O)c1ccc(NC(=O)CN2CCCCC2)cc1 | inactive
23 | CC(=O)Nc1ccn(C2COC(COC(=O)c3ccccc3)O2)c(=O)n1 (stereo not given) | inactive
24 | C[N+]1(CC2COC(c3ccccc3)(c3ccccc3)O2)CCCCC1 (stereo not given) | inactive
25 | C[C@H](CN1CCCC1)C(=O)c1ccc(C(F)(F)F)cc1 | inactive
26 | COc1ccccc1N1CCN(CCN2C(=O)CC3(CCCC3)CC2=O)CC1 | inactive
27 | COc1cc(NS(=O)(=O)c2ccc(N)cc2)nc(C)n1 | inactive
28 | CCC(C(=O)NC(=O)NC(C)=O)c1ccccc1 (stereo not given) | inactive
29 | COC(=O)C1=CO[C@@H](O)[C@@H]2C(CO)=CC[C@H]12 | inactive
30 | CCN1CCN(c2cc(-c3ccc(F)cc3)c3c(n2)CCCCCC3)CC1 | inactive
31 | Cc1nn(-c2ccccc2)c(C)c1/C=N/N1CCN(Cc2ccccc2)CC1 | inactive
32 | CN(C)c1cc2c(Nc3ccc4c(cnn4Cc4ccccc4)c3)ncnc2cn1 | inactive
33 | CCOC(=O)Cn1cccc1-c1nc(-c2ccc(OC)cc2)c(-c2ccc(OC)cc2)s1 | inactive
34 | Clc1ccc2c(c1)N=C(N1CCNCC1)c1ccccc1N2 | inactive
35 | CCCCNc1ccc(C(=O)OCCN(CC)CC)cc1 | inactive
36 | CC[N+]1(CC)CCC(=C(c2ccccc2)c2ccccc2)C1C (stereo not given) | inactive
37 | CC(C(=O)O)c1ccc(/C=C2\CCCCC2=O)cc1 (stereo not given) | inactive
38 | CC(C(O)c1ccccc1)N(C)CCOC(c1ccccc1)c1ccccc1 (stereo not given) | inactive
39 | CC(=O)OCC(=O)Nc1cc(C#N)cc(NC(=O)COC(C)=O)c1Cl | inactive
40 | O=C1NC(=O)/C(=C/c2ccc3c(c2)OC(F)(F)O3)S1 | inactive
